The record followed here is article PMC7819943, “Rice protein-binding microarrays: a tool to detect cis-acting elements near promoter regions in rice”.

The full ranking holds about 68,000 sequences; the median of “fluorescence intensity (a.u.)” is about 9,100, and the highest 2% start at about 16,000. Many of the other results were omitted from the sample, so the highest values are more common in it than they were.

OsWRKY34, sequence (Q0JBA9 entry or part of it): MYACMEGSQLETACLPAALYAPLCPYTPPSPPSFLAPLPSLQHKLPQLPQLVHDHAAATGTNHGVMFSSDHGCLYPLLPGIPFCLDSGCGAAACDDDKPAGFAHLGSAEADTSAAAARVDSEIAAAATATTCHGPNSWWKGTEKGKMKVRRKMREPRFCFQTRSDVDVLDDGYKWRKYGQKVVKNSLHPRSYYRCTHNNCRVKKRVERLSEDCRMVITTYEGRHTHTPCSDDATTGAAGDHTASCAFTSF

The test addresses OsWRKY34 (Oryza sativa, UniProt Q0JBA9 1-250). As to the kind of experiment: protein-binding microarray (RPBM); PBS, 2% BSA, 51.3 ng/ul salmon testes DNA, 50 uM zinc acetate, 200 nM TF, 25 C, 1 h; high values mean tight binding. To be noted: protein: recombinant; tags: N-terminal polyhistidine and DsRed monomer fusion (pET32a); label: CyDye5-dUTP incorporated in the synthesized complementary strand; 3' TTTTT single-stranded linker to array surface; dsDNA, one strand shown. Summed up:
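A custom Agilent array was converted to double-stranded form by primer extension with Cy5-dUTP and blocked with 2% BSA. Protein at 200 nM in PBS with 2% BSA, salmon testes DNA and 50 µM zinc acetate was applied for 1 h at 25 °C, followed by washing. The proteins were polyhistidine–DsRed N-terminal fusions of transcription factors, expressed in E. coli BL21-CodonPlus and Ni–NTA-purified. The binding signal is per-feature fluorescence intensity (arbitrary units) from an Axon 4000B scanner.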
As to “ATGTGGGTGTGGCATTGTTGGTGTCGGCTGCGCCGCAGCCCGGAGTCACCTAGTGCAG”, the binding signal was 9630 fluorescence intensity (a.u.).

Regarding “TAATTACCTCTCTTTAGTTTTGGGGTATGTGTGCTTGGTTCGGAGTCACCTAGTGCAG”, the binding signal was 9680 fluorescence intensity (a.u.).

Consider “CGGTGGGGAGGCCGGGAGGGAGGAGGAGAGAAGAGGAGTGCGGAGTCACCTAGTGCAG”, for which the binding signal is 9450 fluorescence intensity (a.u.).

For the sequence “TCCCATCACACACACCACCGCTCCGCTCCATGTCGCACCACGGAGTCACCTAGTGCAG”, the binding signal is 8350 fluorescence intensity (a.u.).

On to “TAGCTCCAGTATTAATTTCTTTCCATCCTCCATTTTCTTGCGGAGTCACCTAGTGCAG”, for which the binding signal is 9120 fluorescence intensity (a.u.).

Take “TGTTAAAACACCCTTTTTCACTTTTCTAGCCGTTCACTTTCGGAGTCACCTAGTGCAG”: the binding signal is 9280 fluorescence intensity (a.u.).

On to “AATTTTTTTTCAGCTGATCGCCACTTTATTCTTTTCATACCGGAGTCACCTAGTGCAG”, for which the binding signal is 10200 fluorescence intensity (a.u.).

For “TTGTTGGCAAGTTTCTTCCCTTGTCTCTCTCTTGTGAGACCGGAGTCACCTAGTGCAG”, the binding signal is 8700 fluorescence intensity (a.u.).

For the sequence “GGAGTTTGGTTGGTTGGTGGTGTTCTTGACGGGGCATGGACGGAGTCACCTAGTGCAG”, the binding signal is 31200 fluorescence intensity (a.u.).

In the case of “TATTCTGTTGTATTATGATATTATATATATTTTTCTTCGACGGAGTCACCTAGTGCAG”, the binding signal is 8980 fluorescence intensity (a.u.).

As to “CAACCCACACACCACCACACAGATCACAACAGCAAGTTGTCGGAGTCACCTAGTGCAG”, the binding signal is 8160 fluorescence intensity (a.u.).

In the case of “CCTTCGACCCGTCCCCTCACAAACGGCCGTTTCCCTCCCGCGGAGTCACCTAGTGCAG”, the binding signal was 9230 fluorescence intensity (a.u.).

“CTAGCCCGTTAACATTACTGTTCATCTCCCTATCCGTCTCCGGAGTCACCTAGTGCAG”: the binding signal is 9570 fluorescence intensity (a.u.).

Consider “TTTTTATATACCGGTAAATATCCGCTACCGTATTCGTTCCCGGAGTCACCTAGTGCAG”, for which the binding signal is 10200 fluorescence intensity (a.u.).

As for “CGTTTCAAAATGTTTGACACCGTTGACTTTTTAGTACATGCGGAGTCACCTAGTGCAG”, the binding signal is 35900 fluorescence intensity (a.u.).

With “AGAGGGATGGGTGTTTGATTGGAGTGGGTTGGGAGCCATGCGGAGTCACCTAGTGCAG”, the binding signal was 9390 fluorescence intensity (a.u.).

For the sequence “TACCTCCGTTTTCTAATAGATGACGCCGTTGACTTTTTCTCGGAGTCACCTAGTGCAG”, the binding signal is 20700 fluorescence intensity (a.u.).

On to “TCTCTGCTTCTCGTTGTTCTTGGTTGGTTGTTGTTGTAGACGGAGTCACCTAGTGCAG”, for which the binding signal was 19400 fluorescence intensity (a.u.).

In the case of “TGTTCTTGCTACGCTGGGAGGGGAGGGGTGGCGCCGCGGCCGGAGTCACCTAGTGCAG”, the binding signal is 21700 fluorescence intensity (a.u.).

As for “ATTTTTACCCTTCTCCTGTGTTTTTGTTGCTGTGATTCAACGGAGTCACCTAGTGCAG”, the binding signal was 8570 fluorescence intensity (a.u.).

On to “ATTTTGTTTCTCCTTGGTTGGTTTTGCTTCACCTAGATCACGGAGTCACCTAGTGCAG”, for which the binding signal was 11200 fluorescence intensity (a.u.).

Turning to “GACATTACGGGCCCACAAGTACGCGTCCCCACCAGCCATACGGAGTCACCTAGTGCAG”, the binding signal was 8490 fluorescence intensity (a.u.).

For “GCAGCATCACCCGCAGCCGCCGCCGCCGCCGCCATGGACTCGGAGTCACCTAGTGCAG”, the binding signal was 10100 fluorescence intensity (a.u.).

On to “TCCGACATGCTGCCCTCGATCGAGCTCATCCATCGGCCCTCGGAGTCACCTAGTGCAG”, for which the binding signal is 9550 fluorescence intensity (a.u.).

For the sequence “GATCTCTTGCAGCTGCGCATCTGTGCATGCATCCACACTACGGAGTCACCTAGTGCAG”, the binding signal is 9260 fluorescence intensity (a.u.).

For “ATGCACCACTGTTCCTGTCCTGGCTTTGCACAACATCCATCGGAGTCACCTAGTGCAG”, the binding signal was 13300 fluorescence intensity (a.u.).

Turning to “CCCGTCAACGCCACCTCACCGTTGACGTTGCCACTCTCTTCGGAGTCACCTAGTGCAG”, the binding signal was 16800 fluorescence intensity (a.u.).

Consider “ATTGGGTTGATATTATATTGGCAGGGCCAGAAAGTTTTACCGGAGTCACCTAGTGCAG”, for which the binding signal is 8580 fluorescence intensity (a.u.).

“CTGGCCGCCATCTCCGCCAATCTCGCTGAATCGGACGCCACGGAGTCACCTAGTGCAG”: the binding signal is 8460 fluorescence intensity (a.u.).

As to “GTCGTGGGCGGGAGGTGGTGGTGGTGGTGCTGCTGCATTGCGGAGTCACCTAGTGCAG”, the binding signal is 11600 fluorescence intensity (a.u.).

“GCGGGGTTGGAGGAGGAGGAGGTGGTGGTGGTGGTGGTGGCGGAGTCACCTAGTGCAG”: the binding signal was 15300 fluorescence intensity (a.u.).

Consider “TTGATGGGTTTTGGGTTTTTGTGCTGCTCCTTTTTCGTAACGGAGTCACCTAGTGCAG”, for which the binding signal is 19800 fluorescence intensity (a.u.).

As for “TGCATTGACCAGGTCAACGGGAGAGGGAGGGGCAAAATCGCGGAGTCACCTAGTGCAG”, the binding signal is 19600 fluorescence intensity (a.u.).

For the sequence “GACGCCGTTGACTTTTTGACCAACGTTTGACCTTTCGTCTCGGAGTCACCTAGTGCAG”, the binding signal is 31400 fluorescence intensity (a.u.).

For “CTCGCCTCTAGGGTTCCGCCGTTTTCCGCGGCGCGCCACCCGGAGTCACCTAGTGCAG”, the binding signal was 9410 fluorescence intensity (a.u.).

Consider “GCCTCGCCTCGCCGCCGGCGGCCACCGTCTCCGCCGCCTCCGGAGTCACCTAGTGCAG”, for which the binding signal is 8800 fluorescence intensity (a.u.).

Consider “CAAGCTGTTACTTTCTTGGTGGGCTTCTGTGTGCTTTATTCGGAGTCACCTAGTGCAG”, for which the binding signal was 9940 fluorescence intensity (a.u.).

“TGGTTATGTGCCACAAATCATATATGCAATTTTGACTATACGGAGTCACCTAGTGCAG”: the binding signal is 9270 fluorescence intensity (a.u.).

Take “CAATGGAGGGGTGTTTTTTTTTCTATTTTTCTAAATAATTCGGAGTCACCTAGTGCAG”: the binding signal was 14800 fluorescence intensity (a.u.).

Consider “TTCTAAATAATATTTGACGCCGTTGACTTTTTTAAATATACGGAGTCACCTAGTGCAG”, for which the binding signal was 14600 fluorescence intensity (a.u.).

For the sequence “CATTCTCTTCTCAACCAATAACAACTCTTCCACCATTCACCGGAGTCACCTAGTGCAG”, the binding signal was 9540 fluorescence intensity (a.u.).

Consider “GTTGGTTGGCTGTTCCTTGCTTTCATCCAGCTAGCTACTGCGGAGTCACCTAGTGCAG”, for which the binding signal is 10500 fluorescence intensity (a.u.).

Consider “ACATAACACCACTTGATACTATTTCTCTTAATTAATTACTCGGAGTCACCTAGTGCAG”, for which the binding signal is 9670 fluorescence intensity (a.u.).

In the case of “AGTGGTGATCGCCGCGGTTGGGTTTCTTGGATTGGGCTGTCGGAGTCACCTAGTGCAG”, the binding signal was 8720 fluorescence intensity (a.u.).

With “TACAAGCCCGTTGCCATCTCTACTCCGGCCTCCTAGTCCTCGGAGTCACCTAGTGCAG”, the binding signal is 9760 fluorescence intensity (a.u.).
